Screens (PubChem BioAssay)
Compounds with a hit are over-represented: about 2.9% of the library has one in this group of screens.
PAFAH1B3 FP inh: PAFAH1B3 (human) inhibition | Q15102 | recombinant PAFAH1B3, FP-rhodamine probe, fluorescence polarization | inhibition, % at 3.39 µM | hit rate 0.28% among 340,000;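 active = inhibition above the screen-wide average of all tested compounds plus 3 SD, cut at about 25% in these data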
pPAFAH inh: pPAFAH (human) enzyme inhibition. Q13093. recombinant pPAFAH, FP-rhodamine probe fluorescence polarization. inhibition, % at 3.39 µM. hit rate 1.5% among 330,000. AID 463082;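 active = inhibition above the mean inhibition across the screen plus 3 SD, cut at about 25% in these data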;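 also: inhibitors block binding of the rhodamine activity-based probe so polarization drops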
Target sequence (Q13093 whole entry, looked up): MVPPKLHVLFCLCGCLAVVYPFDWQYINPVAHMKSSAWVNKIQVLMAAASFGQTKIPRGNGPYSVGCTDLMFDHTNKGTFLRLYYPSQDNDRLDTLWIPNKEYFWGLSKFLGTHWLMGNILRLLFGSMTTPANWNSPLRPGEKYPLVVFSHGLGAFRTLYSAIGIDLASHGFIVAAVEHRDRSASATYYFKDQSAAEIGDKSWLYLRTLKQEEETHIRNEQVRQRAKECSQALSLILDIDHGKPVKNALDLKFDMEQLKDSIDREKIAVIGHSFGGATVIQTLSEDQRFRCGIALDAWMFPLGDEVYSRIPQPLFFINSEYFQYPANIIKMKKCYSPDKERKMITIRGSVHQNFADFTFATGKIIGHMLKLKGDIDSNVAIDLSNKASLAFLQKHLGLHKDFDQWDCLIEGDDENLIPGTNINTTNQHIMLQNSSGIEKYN
PAFAH2 inh: inhibitors of human PAFAH2. inhibition, % at 3.39 µM. Q99487. hit rate 0.99% among 340,000. AID 492956. recombinant PAFAH2, FP-rhodamine activity probe, fluorescence polarization;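 active = inhibition above the mean over all tested compounds plus 3 SD, cut at about 30% in these data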;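 also: inhibitors block probe labeling of enzyme so polarization drops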
PAFAH1B2 FP inh: PAFAH1B2 (human) inhibition; recombinant PAFAH1B2, FP-rhodamine activity probe, fluorescence polarization; AID 492953; inhibition, % at 3.39 µM; P68402; hit rate 1.2% among 340,000;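 active = inhibition above the mean of all tested compounds plus 3 SD, cut at about 24% in these data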
EBNA-1 inh: blocks EBNA-1 binding to DNA; EBNA-1 DNA binding, fluorescence polarization; inhibition, % at 14.8 µM; hit rate 0.34% among 300,000; AID 1950; in the data active = inhibition above about 28%
ZTA counter: blocks Epstein-Barr virus ZTA, an EBNA-1 counter-screen; ZTA-DNA binding, fluorescence polarization; inhibition, % at 11 µM; hit rate 0.15% among 320,000; in the data active = inhibition above about 33%
Target sequence (P03206 whole entry, looked up): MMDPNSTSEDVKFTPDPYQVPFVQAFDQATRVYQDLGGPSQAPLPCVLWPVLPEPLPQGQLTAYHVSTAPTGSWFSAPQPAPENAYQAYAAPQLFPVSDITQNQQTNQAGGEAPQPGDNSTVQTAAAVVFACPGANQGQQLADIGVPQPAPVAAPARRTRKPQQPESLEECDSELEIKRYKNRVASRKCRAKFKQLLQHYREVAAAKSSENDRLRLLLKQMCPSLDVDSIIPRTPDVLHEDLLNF
EBNA-1 confirm: EBNA-1 (EBV) inhibition, confirmation; shares compounds with EBNA-1 inh; AID 2292; hit rate 35% among 830; inhibition, % at 14.8 µM; Recombinant EBNA-1 DBD, Cy5-DNA fluorescence polarization;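 active = mean inhibition across replicates above a set limit taken from the earlier primary screen, cut at about 28% in these data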
ZTA DNA inh trip: counter-screen for EBNA-1 inhibitors: Epstein-Barr virus ZTA inhibitors, triplicate | shares compounds with EBNA-1 inh | Zta-ZRE DNA binding, Cy5 fluorescence polarization | inhibition, % at 11.1 µM | 830 tested, under 10 active;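 active = mean inhibition over triplicates above a set limit taken from the primary EBNA-1 screen, cut at about 37% in these data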;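 also: purified full length Zta protein with Cy5 labeled ZRE DNA probe; inhibitors lower polarization by freeing the labeled DNA probe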
Hits are given with their value; – = inactive; · = not tested or not shown; + = active, no number.

SMILES | PAFAH1B3 FP inh | pPAFAH inh | PAFAH2 inh | PAFAH1B2 FP inh | EBNA-1 inh | ZTA counter | EBNA-1 confirm | ZTA DNA inh trip
COc1ccc(NS(=O)(=O)c2cccc(C(=O)N/N=C/c3c(F)c(F)c(F)c(F)c3F)c2)cc1 | – | · | – | – | · | · | · | ·
CC(=O)Nc1ccc2c(c1)N(S(=O)(=O)c1cccs1)CCC2 | – | – | – | – | – | – | · | ·
CCOC(=O)Nc1ccc2c(COC(=O)CN(C)S(=O)(=O)c3ccc(C)cc3)cc(=O)oc2c1 | – | – | – | – | 56 | – | – | –
O=C(N/C(=C/c1ccc(Br)cc1)c1nc2ccccc2[nH]1)c1ccco1 | – | – | – | – | 31 | – | 82 | –
O=C(Cn1nnc(-c2ccccc2NC(=O)c2ccccc2)n1)Nc1ccc2c(c1)OCCO2 | – | – | – | – | 61 | – | 60 | –
Cc1cc(NC(=O)c2ccc(-c3ccccc3[N+](=O)[O-])o2)no1 | – | – | – | – | · | · | · | ·
COc1ccccc1N=c1oc2cc(O)ccc2cc1C(N)=O | – | – | – | – | – | – | · | ·
Cc1ccc(S(=O)(=O)N(C)C)cc1NC(=O)COC(=O)CCCOc1ccccc1 | – | – | – | – | 72 | – | – | –
Cc1ccc(C)c(OCCn2cc(C(=O)O)c3ccccc32)c1 | · | – | · | · | – | – | · | ·
CCN(CC)CC(=O)Nc1ccc(-c2ccc(NC(=O)CN(CC)CC)c(OC)c2)cc1OC | – | – | – | – | – | – | · | ·
COCCOC(=O)c1c(NC(=O)COC(=O)Cc2cccc(OC)c2)sc(C(N)=O)c1C | – | – | – | – | 39 | – | 98 | –
Cc1ccc(S(=O)(=O)/N=C(\N)Nc2nc(C)c3ccc(C)cc3n2)cc1 | – | – | – | – | 37 | – | – | –
CCn1nnc(-c2ccccc2NC(=O)c2cccc(-n3cnnn3)c2)n1 | – | – | – | – | 87 | – | 83 | –
COc1cc(NC(=O)c2ccc(C)c([N+](=O)[O-])c2)ccc1NC(=O)c1ccco1 | · | – | · | · | 51 | – | – | –
S=c1[nH]nc(CSCCOc2ccccc2)o1 | – | – | – | – | – | – | · | ·
COc1ccc(CCNC(=O)c2sc(=S)n(C)c2N)cc1 | – | – | – | – | 28 | – | – | –
CCCCCCSC1=C(C#N)C(c2ccccc2)CC(=O)N1 (centres undefined) | – | – | – | – | – | – | · | ·
CCN(CC)S(=O)(=O)N1CCC(C(=O)NCC2COc3ccccc3O2)CC1 (centres undefined) | – | – | – | – | – | – | · | ·
Cc1cc(N2CCN(CC(O)C(F)(F)F)CC2)c2ccccc2n1 (centres undefined) | – | – | – | – | + | – | – | –
O=C(/C=C/c1cccc(Cl)c1)NCc1ccccc1 | – | – | – | – | – | – | · | ·
Clc1ccccc1OCc1nc(-c2ccc(Br)o2)no1 | – | – | – | – | – | – | · | ·
CCOC(=O)COc1cccc(C2NC(=O)c3ccccc3O2)c1 (centres undefined) | – | – | – | – | – | – | · | ·
COc1cccc(CN2CCNC(=O)C2CC(=O)N(C)CCC2CCOCC2)c1OC (centres undefined) | – | – | – | – | – | – | · | ·
COc1ccc(OC)c(NC(=O)CS(=O)(=O)Cc2nc(-c3ccccc3C)oc2C)c1 | – | – | – | – | 57 | – | – | –
CC(=O)N1c2ccc(S(=O)(=O)NCC3CCC(C(=O)NC4CCCCC4)CC3)cc2CC1C (centres undefined) | – | – | – | – | 41 | – | – | –
SMILES | PAFAH1B3 FP inh | pPAFAH inh | PAFAH2 inh | PAFAH1B2 FP inh | EBNA-1 inh | ZTA counter | EBNA-1 confirm | ZTA DNA inh trip
O=C(c1ccc2c(=O)n(Cc3ccco3)c(=S)[nH]c2c1)N1CCN(c2ccccc2)CC1 | – | – | – | – | 40 | – | – | –
Cc1cnc(C(=O)Nc2ccc(S(=O)(=O)N(C(C)C)C(C)C)cc2)cn1 | – | – | – | – | 28 | – | – | –
O=S(=O)(c1ccc(F)c(F)c1)N1CCN(S(=O)(=O)c2cccs2)CC1 | – | – | – | – | – | – | · | ·
Cc1cc(S(=O)(=O)Nc2ccc(C(=O)NCc3ccncc3)cc2)ccc1F | – | – | – | – | – | – | · | ·
Cc1ccc(SCC(=O)Nc2nnc(C(C)(C)C)s2)cc1 | – | – | – | – | – | – | · | ·
CC1(c2ccccc2)NC(=O)N(CCN2C(=O)c3ccccc3C2=O)C1=O (centres undefined) | – | – | – | – | 59 | – | – | –
CSc1ccccc1NC(=O)Cn1nnc(-c2ccc(S(C)(=O)=O)cc2)n1 | – | – | – | – | 41 | – | 53 | –
CCOc1ccc(NC(=O)CCC(=O)N/N=C2\CCCc3ccccc32)cc1 | – | · | – | – | · | · | · | ·
C=CCn1c(SCC(=O)Nc2ccccc2OC)nc2c([nH]c3ccccc32)c1=O | – | – | – | – | 40 | – | – | –
C[C@H](CO)N1C[C@H](C)[C@@H](CN(C)S(C)(=O)=O)Oc2ccc(NS(=O)(=O)c3ccccc3)cc2C1=O | – | – | – | – | · | · | · | ·
Cc1oc2c(cc(NS(=O)(=O)c3ccc(Cl)cc3)c3ccccc32)c1C(=O)O | – | · | – | – | · | · | · | ·
O=c1c(C(c2ccccc2)c2c(O)sc3ccccc3c2=O)c(O)sc2ccccc12 | – | – | – | – | 60 | – | 38 | 39
CCn1c(O)c(/C=C2\C=Nc3ccccc32)sc1=O | – | – | – | – | 28 | – | – | –
COc1ccc(NC(=O)Nc2cccc3c2O[C@H](CN(C)C(=O)Nc2ccccc2)[C@@H](C)CN([C@H](C)CO)C3=O)cc1 | – | – | – | – | · | · | · | ·
C/C(=N\NC(=O)c1ccc(Cl)c(Cl)c1)c1ccc(Br)s1 | – | – | – | – | – | – | · | ·
Cc1ccc(S(=O)(=O)/N=C(\N)Nc2nc(C)c3cc(C)c(C)cc3n2)cc1 | – | – | – | – | 38 | – | – | –
CCOC(=O)Nc1ccc2c(COC(=O)CNS(=O)(=O)c3cccc(Br)c3)cc(=O)oc2c1 | – | – | – | – | – | – | · | ·
Cc1nonc1C(=O)N/N=C/c1ccc(O)c(O)c1 | – | – | – | – | – | – | · | ·
COc1ccc(Cc2c(Cl)ncnc2Cl)cc1 | – | – | – | – | 33 | – | – | –
CCOc1ccc(Nc2ncnc3c2nnn3Cc2ccccc2)cc1 | – | – | – | – | 36 | – | – | –
Nc1nc(-c2ccc3c(c2)OCCO3)cs1 | – | – | – | – | – | – | · | ·
COc1ccc(NS(=O)(=O)c2ccc(Cl)c(NC(=O)c3ccccc3F)c2)cc1 | – | – | – | – | · | · | · | ·
Nc1nc(-c2ccc3c(c2)CCCC3)cs1 | – | – | – | – | 53 | – | – | –
O=C(c1n[nH]c2ccccc12)N1CCN(S(=O)(=O)c2ccc(Cl)cc2)CC1 | – | – | – | – | · | – | · | ·
COc1ccc(C2c3sc(=O)[nH]c3SC3C4CCC(C4)C23)cc1 (centres undefined) | – | – | – | – | – | – | · | ·
